We go through 92 compounds from PubChem BioAssay AID1672 (Johns Hopkins Ion Channel Center, 2009).

Out of some 310,000 compounds screened, about 2,600 (0.84%) were called active. The list comes from a sample in which actives are over-represented; it also holds similar structures and randomly drawn compounds. Values without a mark were called inactive.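 The calls were made as follows: active = fluorescence ratio B-score at or below minus 3 SD of library scores, with starting-brightness B-score within 2 SD (cut at about -4.2 in these data); inactive = the rest.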

For this assay, the target named is Inward rectifier potassium channel 2 (Mus musculus) (UniProt P35561). As to the kind of experiment: inhibitors of mouse Kir2.1 inward-rectifier potassium channel (AID 1672).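 Also: channel flux triggered by added potassium and thallium sulfate stimulus; B-score of peak minus minimum fluorescence over baseline after thallium stimulus; more negative B-score means stronger Kir2.1 block with less thallium influx.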 To be noted: HEK293-Kir2.1, FluxOR thallium flux fluorescence; at 10 µM; stronger effect = lower value.
Sequence of Inward rectifier potassium channel 2 (Mus musculus) (P35561 whole entry, looked up): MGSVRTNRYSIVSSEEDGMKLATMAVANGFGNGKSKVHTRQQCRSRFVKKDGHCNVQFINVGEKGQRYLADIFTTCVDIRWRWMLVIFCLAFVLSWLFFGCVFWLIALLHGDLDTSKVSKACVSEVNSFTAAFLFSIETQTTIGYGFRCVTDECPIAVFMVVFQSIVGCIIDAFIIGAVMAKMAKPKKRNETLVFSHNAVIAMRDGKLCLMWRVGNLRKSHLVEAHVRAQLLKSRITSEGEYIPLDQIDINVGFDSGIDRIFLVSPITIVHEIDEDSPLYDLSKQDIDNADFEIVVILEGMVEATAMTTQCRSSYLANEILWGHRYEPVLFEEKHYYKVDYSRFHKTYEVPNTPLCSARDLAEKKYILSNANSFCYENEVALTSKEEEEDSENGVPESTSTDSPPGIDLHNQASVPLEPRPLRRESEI
In the case of `CC1(C)Oc2ccc3ccc(=O)oc3c2/C(=C/NCCO)C1=O`, the B-score is -0.79. Next, `Cc1cc2oc3ccc(NCCC4CCCN4C)cc3c(=O)c2cc1C` (configuration not stated): -7.66 (active); `COc1ccc(OC)c(NC(=S)N2CCc3ccccc3C2)c1`: 0.14. The value for `COc1cccc(CN(C)CC(=O)NCc2ccccc2Cl)c1OC` was -3.73. Next, `Cc1cc(C(=O)CSc2nc(N)cc(=O)[nH]2)c(C)n1CCc1ccc(Cl)cc1`: -0.26; `COc1ccccc1NC(=O)C(C)OC(=O)c1ccc(-n2cnnn2)cc1` (configuration not stated): 1.19; `O=C(NCCC1CCCCN1S(=O)(=O)c1ccc(Cl)cc1)C(=O)NCc1ccco1` (configuration not stated): 0.39. `CCOc1ccc(NS(=O)(=O)c2ccc(C(=O)NCC(c3ccccc3OC)N3CCCC3)cc2)cc1` (configuration not stated): the B-score is -0.36. Consider `O=C(/C=C/c1ccc(Cl)cc1Cl)c1cccnc1`, for which the B-score is -4.49 (active). Next, `O=C(NCc1ccccn1)Nc1ccc(Cl)cc1`: 0.46; `Clc1ccc(-c2cc(-c3ccccn3)on2)c(Cl)c1`: 0.99; `Cc1cc(C)c(C)c(S(=O)(=O)Nc2cccnc2)c1C`: -0.73. The value for `Cc1ccc2[nH]cc(CCNC(=O)C3CCCCC3)c2c1` was 0.62; that for `Cc1ccc(N2CC(C(=O)N3CCC4(CC3)CC(=O)c3ccccc3O4)CC2=O)cc1C` (configuration not stated) was 0.05.

For `CCOC(=O)C1Nc2ccc(C(F)(F)F)cc2C2C=CCC12` (configuration not stated), the B-score was 1.69. Next, `CCOC(=O)N1CCN(C(=O)COc2ccc3oc4c(c3c2)CCCC4)CC1`: 0.58; `O=C(NCCCc1ccccc1)C(=O)NCC1OCCN1S(=O)(=O)c1ccccc1` (configuration not stated): 0.45; `CN1CCN(CCCCOc2ccccc2-c2ccccc2)CC1`: -6.95 (active). The value for `COc1ccccc1S(=O)(=O)c1c(C)cc(C)[nH]c1=O` was -1.21; that for `Cc1cc(NC(=O)CCS(=O)(=O)c2ccc(F)cc2)no1` was -0.47.

As to `COc1cc(S(=O)(=O)N2CCN=C2c2ccccc2)ccc1Cl`, the B-score is -5.41 (active).

For the compound `CCN(CC(=O)Nc1ccccc1C(F)(F)F)C(=O)CSCc1c(C)noc1C`, the B-score was -0.18. The value for `CCn1c(=N)n(CC(=O)c2cccc(OC)c2)c2ccccc21` was -0.01.

For the compound `CCCCCCCCCCOC(=O)Cn1c(COc2ccc(C)cc2)[n+](C)c2ccccc21`, the B-score is -17.5 (active). Next, `CCCCOc1ccc(C(=O)NCc2ccncc2)cc1`: 0.24; `COCOc1cc(O)c(C(=O)/C=C/c2ccc(OCOC)c(OCOC)c2)c(OCOC)c1`: 1.19; `Cc1ccc2nc(Nc3ccccc3)cc(C)c2c1`: 1.96. Next, `CC(CN1CCCCC1)c1ccccc1` (configuration not stated): -0.88; `CC1(C)NC(=O)N(CCCCSc2ccc(Cl)cc2)C1=O`: -6.38 (active); `COc1ccc(C(C#N)(CC(=O)O)c2cnccn2)cc1OC` (configuration not stated): -2.49. Next, `Cc1nnc(SCC(=O)NCCOc2ccc(Cl)cc2)n1-c1ccccc1`: -0.16. For the compound `COc1ccccc1C(=O)NC(CCSC)C(=O)N1CCN(C/C=C/c2ccccc2)CC1` (configuration not stated), the B-score is -1.22. Next, `CC12CCC(=O)N1C(C(=O)Nc1ccc(F)c(F)c1F)CS2` (configuration not stated): 1.46. Next, `Cc1ccc(NC(=S)N(CCCN2CCC(C)CC2)Cc2ccco2)cc1`: -0.74; `CCS(=O)(=O)c1cc([N+](=O)[O-])c(Sc2ccccc2N)s1`: 0.71; `Nc1ccccc1SC(C[N+](=O)[O-])c1ccccc1` (configuration not stated): -7.5 (active). Next, `CC(=O)Nc1ccc(C(=O)Nc2cccc(S(=O)(=O)NC3=NCCC3)c2)cc1`: -0.82; `O=C(CNC(=O)C12CC3CC(CC(C3)C1)C2)OCC(=O)N1CCCCC1`: 1.97. On to `CC1CN(CCCOc2ccccc2-c2ccccc2)CC(C)O1` (configuration not stated), for which the B-score is -4.04. The value for `CC(Nc1nc(N2CCCC2)nc2ccccc12)c1ccccc1` (configuration not stated) was -4.56 (active); that for `CCc1ccc(C(=O)NNC(=O)C2CCN(c3ncnc4sc(C)c(C)c34)CC2)cc1` was -1.35.

As for `O=C1CSc2ccc(S(=O)(=O)NCc3ccccc3)cc2N1`, the B-score was -1.97. Next, `Cc1ccn2c(=O)c(NC(=O)c3cccc4ccccc34)c(C)nc2c1`: -0.25.

On to `Cc1ccc(OCC(=O)OC(C)CN(C)Cc2ccccc2)cc1` (configuration not stated), for which the B-score is 0.74.

For the compound `CC(=O)Nc1ccc(NC(=O)CSC2=NS(=O)(=O)c3ccccc3N2)cc1`, the B-score is 1.78.

As for `Cc1ccc(C(C)C)cc1OCCN1CCCC1`, the B-score was -1.08. The value for `O=C(CSc1nnc(-c2cccs2)n1Cc1ccco1)c1ccc2c(c1)OCO2` was -4.78 (active); that for `CC(=O)c1sc(N)nc1C` was 0.05.

Take `COc1ccc(N2CCC(CNC(=S)Nc3c(C)cccc3C)C2)cc1` (configuration not stated): the B-score is -6.34 (active). Next, `COc1ccc(S(=O)(=O)N2CCCCC2)cc1NC(=O)COc1ccccc1`: 0.95; `COc1ccc(-c2cc(C(=O)N/N=C/c3cccnc3)c3ccccc3n2)c(OC)c1`: 0.47; `CCOc1ccc(NS(=O)(=O)c2cc(C)c(C)cc2C)cc1`: -1.54. Next, `Cc1ccc2nc(N3CCN(C(=O)c4ccco4)CC3)sc2c1`: -0.26; `O=C(CCNC(=O)Cn1ccc2ccccc2c1=O)NCCC1=CCCCC1`: -0.38. As for `COc1ccc2oc(C(=O)OCC(=O)N(CC(C)C)c3c(N)n(Cc4ccccc4)c(=O)[nH]c3=O)c(C)c2c1`, the B-score is 0.5.

Take `CSc1ccc(CN(C)CC(=O)NCc2ccc(F)cc2)cc1`: the B-score was -4.3 (active). The value for `O=C(NCc1ccncc1)c1ccc(NS(=O)(=O)c2cccc([N+](=O)[O-])c2)cc1` was 0.45.

Consider `CC(Nc1nc(N2CCOCC2)nc2ccccc12)c1ccccc1` (configuration not stated), for which the B-score is -0.41.

Consider `COc1cccc(CN(C)CC(=O)Nc2sc3c(c2C#N)CCC3)c1`, for which the B-score was 1.34. Next, `C=CCNC(=S)/N=c1/ccccn1Cc1ccccc1`: -6.6 (active). The value for `CC1CN(C(=O)CCC(=O)NCc2cccnc2)c2ccccc2O1` (configuration not stated) was -0.67; that for `COc1ccccc1NC(=O)Nc1nc(CC(=O)Nc2ccccc2F)cs1` was -0.89. The value for `NC(=O)CSc1nnc(NC(=O)c2ccc3ccccc3c2)s1` was 1.23.

With `CCN(CC)C(=O)CC(c1ccc2c(c1)OCO2)c1c(OC)cc(OC)c2c(-c3ccccc3)cc(=O)oc12` (configuration not stated), the B-score is 1.58. Next, `CCOC(=O)c1c(C)oc2cc(Sc3ccccc3)c(O)c(O)c12`: 1.87; `COc1cc(/C=N/O)cc(Br)c1OCc1cccc(Cl)c1`: -0.84; `COc1ccc(Nc2ncnc3sc(-c4ccccc4)cc23)c(OC)c1`: 0. Next, `OC(COc1ccc(F)cc1Cl)CN1CCc2ccccc2C1` (configuration not stated): -5.33 (active); `O=C(NN1CCOCC1)c1cccc(F)c1`: 0.11; `COc1ccc(NC(=O)/C(Cl)=C(/Cl)S(=O)Cc2ccc(C)cc2)cn1` (configuration not stated): -5.16 (active). For `O=C(c1cc(-c2ccco2)nc2ccccc12)N(Cc1nnc(-c2ccc(Cl)cc2)o1)C1CC1`, the B-score was -1.19.

On to `CCN1CCN(CCNC(=O)c2ccc3c(c2)NC(=O)/C(=C\c2ccc(OC)c(OC)c2)S3)CC1`, for which the B-score was -0.6.

`O=C(COc1ccccc1Cl)Nc1ccccc1C(=O)NC1CC1`: the B-score is -1.39. For the compound `O=C(CCl)N(Cc1cccc([N+](=O)[O-])c1)c1cccc(Cl)c1`, the B-score was -5.7 (active). Next, `Cc1c(Cl)cccc1NC(=S)NCc1ccc2c(c1)OCO2`: -1.74. Next, `CSc1ccc(Cl)c(C(=O)OCC(=O)N2CC(C)OC(C)C2)c1` (configuration not stated): -0.84; `CSc1ncc(Sc2ccccc2)c(C(=O)O)n1`: 0.25. Next, `O=C(NCCC1CCCCN1S(=O)(=O)c1cccs1)C(=O)Nc1ccc(F)cc1F` (configuration not stated): -1.66; `CN1c2ccccc2-c2nc3ccccc3n2C1c1ccco1` (configuration not stated): -4.99 (active).

Consider `CCN(CC)CCn1c2c(c(SCC(=O)Nc3nc4ccccc4s3)nc1=O)CCCC2`, for which the B-score was 0.03. Next, `Cc1c(Cl)cccc1NC(=S)NCC(O)c1ccccc1` (configuration not stated): -4.47 (active). The value for `CC(O)CNCCOc1cccc(Oc2ccccc2)c1` (configuration not stated) was -2.96; that for `CCCCN(C(=O)c1ccc(S(=O)(=O)N2CCOCC2)cc1)C1CCS(=O)(=O)C1` (configuration not stated) was -1.08; that for `CCCOc1ccc(Cl)cc1Nc1nc(NCCO)nc(N2CCCC2)n1` was 0.67.

As to `CCCCCCCCCCOC(=O)Cn1c(COc2cccc(OC)c2)[n+](C)c2ccccc21`, the B-score is -8.13 (active). The value for `CCC(C)NC(=O)c1ccc(N2CCC3(CC2)OCCO3)c([N+](=O)[O-])c1` (configuration not stated) was 0.4; that for `Cc1ccc(CN2CCN(c3ccccc3Cl)CC2)o1` was -1.98; that for `COc1ccccc1NS(=O)(=O)c1ccc(C)c(C(=O)NCC(c2ccco2)N(C)C)c1` (configuration not stated) was -0.98.

Consider `COc1ccc(CCN=C2SCC(=O)N2Cc2ccccc2)cc1OC`, for which the B-score was -8.95 (active). Next, `COc1ccc(CC(=O)NC(C)CCc2ccccc2)cc1` (configuration not stated): -1.96; `Nc1ccccc1/C=N\N=C/c1ccccc1N`: -1.02; `CN(Cc1ccccc1F)C(=O)C(Cc1ccccc1)NC(=O)c1ccccc1` (configuration not stated): -1.09.
